Reference: the supplement of paper PMC6555819

Experiments:
Test in all cases: PBM binding z-score (relative to random genomic background probes); higher = stronger binding; sequences stand for … in GC…GCGATTGACAGCGTAGAATGAAGG
[1] = tested on: PPARg:RXRa DBDmut IVT, anti-RXR (DBD mutation: RXRa K156A/R161A, NR concentration 270 nM, RXRa partner concentration 90 nM)
Method in brief: (§1)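 Binding z-scores were set against random background probes. The data came from custom Agilent 4×180K protein-binding microarrays carrying double-stranded probes with 34-nt variable regions, incubated 1 h with ligand-free nuclear receptor dimers. Partner-specific antibodies detected binding, and scanned fluorescence was regression-normalized.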

[2] = tested on: PPARg:RXRa IVT, anti-PPARg (NR concentration 270 nM, RXRa partner concentration 90 nM)
Method in brief: as §1

[3] = tested on: PPARg DBDmut:RXRa IVT, anti-PPARg (DBD mutation: PPARg1 K132A/R137A, NR concentration 270 nM, RXRa partner concentration 90 nM)
Method in brief: as §1

[4] = tested on: PPARg DBDmut IVT, anti-PPARg (DBD mutation: PPARg1 K132A/R137A, NR concentration 270 nM)
Method in brief: as §1

[5] = tested on: PPARg homodimer (NR concentration 180 nM)
Method in brief: as §1

[6] = tested on: PXR:RXRa (NR concentration 270 nM, RXRa partner concentration 90 nM)
Method in brief: as §1

[7] = tested on: PXR homodimer (NR concentration 270 nM)
Method in brief: as §1

[8] = tested on: RARa:RXR (NR concentration 270 nM, RXRa partner concentration 90 nM)
Method in brief: as §1

[9] = tested on: RARa homodimer (NR concentration 270 nM)
Method in brief: as §1

[10] = tested on: RARb:RXRa (NR concentration 270 nM, RXRa partner concentration 90 nM)
Method in brief: as §1

Sequence	PBM binding z-score [1]	PBM binding z-score [2]	PBM binding z-score [3]	PBM binding z-score [4]	PBM binding z-score [5]	PBM binding z-score [6]	PBM binding z-score [7]	PBM binding z-score [8]	PBM binding z-score [9]	PBM binding z-score [10]
GGAACGAGGGCTAAGTTGATAGCATCTGTCGACG	0.209	0.114	0.146	-0.476	-0.2	-0.47	-0.382	-0.0692	-0.234	0.086
GCAGACAGGTGACACGCAGGTAACTCAGGGTGGC	0.596	1.21	-0.103	-0.383	-0.125	-0.218	-0.476	0.24	-0.572	0.684
TCATATAGGTAATTGCTAGGTGAAAGTCCGATCT	4.13	2.91	0.632	1.27	0.408	0.515	0.224	0.757	0.784	0.345
ATCTCTAGGTAAAGGTAGTTCAGTGAATGCAAAT	2.73	2.3	0.954	1.19	1.25	1.15	0.822	0.523	1.7	0.628
GATACACGGTCAGCTAGAGGCCAGAGTATGGAAA	-0.219	0.135	-0.178	-0.554	0.453	-0.394	-0.5	0.205	-0.0449	2.51
TGTATTAGTTGATTAGGGCAACCGAAACAGCGGA	0.222	1.62	1.15	1.19	1.28	-0.072	0.169	0.311	1.53	0.862
TAGCCAAGGTCATTGGGCCAGTATAGTACGCATC	2.26	4.14	1	0.266	2.22	4.33	1.15	4.03	0.395	5.01
CGAATTAGGTCAGAACAGGACAGTGAAGGATGAT	7.02	7.15	2.8	1.42	1.73	1.09	0.149	1.31	1.19	3.29
ATATGTAGGGTACATCCGGGTCATTCAGGCTATG	5.82	6.25	2.33	1.87	1.74	4.11	9.27	3.12	0.779	1.73
TCAGACAGGTGAAGGTAACACAGGTACGCAGTCG	2.57	1.37	-0.146	0.0418	1.19	1.02	0.463	1.28	0.787	1.32
TTACCAAGGCGAAAGGTCGTTGATGCACGCCTTG	0.0972	2.19	-0.305	-0.595	0.815	1.96	-0.0871	2.49	0.25	1.83
TCTGCTAGGTCAACGATGCTCAGCTAATCTGCTA	4	3.88	0.146	-0.121	-0.00894	0.886	-1.03	1.69	-0.557	3.82
CAGCCTAGGTCAGGGCCAGTATGGGAGGAACGTT	0.702	1.59	-1.71	-1.33	0.437	0.196	-0.864	0.839	-0.701	3.43
CGTCCAATGTCAAAGGTCAGTGAAGAGATGACGG	0.671	3.16	0.777	0.834	4.53	4.53	0.54	6.27	2	4.36
TCTAGTAGTTGATTAGGGCAACCGAAACAGCGGA	1.59	1.34	-0.69	0.23	-0.0887	0.0313	-0.395	0.285	-0.475	0.581
ATCTCTAGATAACAAGTTCAGTGAAAGAGAGGAC	-0.504	0.236	0.623	0.272	0.186	1.26	1.72	0.0962	0.589	1
TAGCCTAGGTCAGATCGGGCCACTATACGCTATA	0.727	1.46	-0.3	-0.905	0.204	1.73	-0.326	1.39	-0.348	3.01
TAGCCTAGGTCATATCGGGCCAGTATACGCTATA	1.18	2.19	0.112	0.0699	0.54	2.18	0.0831	1.92	-0.618	3.37
GTACCAAGGTGAATAGGTCGTTGAAGAGTAGGCG	1.8	2.92	0.0444	-0.34	1.08	1.12	0.219	1.79	0.784	1.94
CCGACTGGGGCAAGGTTATCATAACGCACAGCCA	3.18	3.27	-0.411	-0.512	0.593	0.253	-0.27	0.986	-0.0927	1.5
AGAACGAGGGCACGCTGAGTTGAAAGCAGAGTAG	3.49	3.67	0.808	0.246	0.111	1.36	-0.00968	1.1	-0.124	2.51
TCGAGTAGGTTAGTCGGGGCATTCATCCAACATA	2.52	2.11	0.0178	-0.145	0.384	0.279	0.0478	0.5	-0.336	0.665
GCTCGGAGGACACGGTCAGAGCTTTGTCCGTAGA	-0.213	-0.07	-1.69	-1.2	-0.679	-0.581	-1.34	-0.541	-1.26	2.09
CGTCCAAGGTCAGAGAGCTCAGTGAATGCCGAGT	2.67	1.84	-0.717	-0.346	1.67	2.14	0.855	2.37	0.367	4.6
